The record followed here is PubChem BioAssay (NCATS).

The target of assay [1] is Glutathione peroxidase 1 (Homo sapiens) (UniProt P07203). Nature of the assay: Primary qHTS Assay for Inhibitors of Recombinant Selenoprotein Glutathione Peroxidase 1 (GPX1) (AID 1845191). Further: nearly all actives have a fitted effect of over 65% in size. A digest of the protocol:
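NADPH consumption tracked by fluorescence at 340/450 nm between t=0 and t=15 min, room temperature. Final mix: 10 nM GPX1, 100 nM glutathione reductase, 1 mM GSH, 0.5 mM NADPH, 0.5 mM cumene hydroperoxide, 0.01% BSA; 30 min compound–enzyme preincubation.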
In general terms: In qHTS, concentration-response curves come from the screen itself.

The target in assay [2] is Phospholipid hydroperoxide glutathione peroxidase GPX4 (Homo sapiens) (UniProt P36969). Nature of the assay: Primary qHTS Assay for Inhibitors of Recombinant Selenoprotein Glutathione Peroxidase 4 (GPX4) (AID 1845192). Further: nearly all actives have a fitted effect of over 65% in size. A digest of the protocol:
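NADPH consumption followed by fluorescence at 340/450 nm, t=0 and after 15 min at room temperature. Reaction started with cumene hydroperoxide (0.5 mM final) after 30 min compound–GPX4 preincubation; final 200 nM GPX4, 100 nM GR, 1 mM GSH, 0.5 mM NADPH.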

The target in assay [3] is Luciferin 4-monooxygenase (Photinus pyralis) (UniProt P08659). Nature of the assay: Primary firefly luciferase (FLuc) qHTS assay for identification of artifact compounds. (AID 1845220). Further: nearly all actives have a fitted effect of over 60% in size. Further: potency means the concentration at half of the fitted maximal effect. A digest of the protocol: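 Compounds sat 15 min at room temperature with 10 uM luciferin and 10 uM ATP (pH 7.6 Tris acetate). Firefly luciferase (10 nM final) was then added, and luminescence was read 5 min later. Data normalized to no-enzyme and DMSO controls were Hill-fitted.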

Assay [4] in a line: Primary fluorescence-based thiol-reactive (MSTI) qHTS assay for identification of artifact compounds. (AID 1845221). Further: nearly all actives have a fitted effect of over 65% in size. Further: potency means the concentration at half of the fitted maximal effect. An outline of the steps: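 qHTS titration of compound; 4 uM MSTI, PBS pH 7.4, 2% DMSO; 1 h RT, dark; fluorescence 525/598 nm; normalized to Acetyl-MSTI and MSTI; 4-parameter Hill fit.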
Assay [5] concerns Nanoluciferase (engineered Oplophorus gracilirostris luciferase). The assay can be described thus: Primary Nanoluciferase (NLuc) qHTS assay for identification of artifact compounds. (AID 1845222). Further: potency means the concentration at half of the fitted maximal effect. An outline of the steps:
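Luminescence from secreted NLuc (filtered, 1:55-diluted S16 cell medium) read 5 min after Nano-Glo substrate; compounds preincubated 15 min, RT. Hill fits of inhibition normalized to DMSO and no-enzyme.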

A short description of assay [6]: Primary redox qHTS assay for identification of artifact compounds. (AID 1845223). An outline of the steps: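 Redox-cycling detection via DTT (250 uM final) oxidation coupled to Amplex Red (25 uM)/HRP (250 mU/mL) in HBSS. 15 min preincubation plus 30 min after DTT, room temperature. Ex/Em 525/598 nm; 4-parameter Hill fit against DMSO and 10 uM DA3003.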
Assay [7] in a line: Quantitative High-Throughput drug screen in 47 multiple myeloma cell lines against the NCATS MIPE library collection: FR4_PLB cell viability assay (AID 1918924; further: nearly all actives have a fitted effect of over 35% in size; further: potency means the concentration at half of the fitted maximal effect). A digest of the protocol: (§1)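 Myeloma cells (500 per well) were exposed to MIPE 4.0 compounds by pin transfer and incubated 48 hours at 37C, 5% CO2. Viability was read as ATP by CellTiter-Glo luminescence, normalised to DMSO (100%) and media-only (0%) wells.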

Assay [8] in a line: Quantitative High-Throughput drug screen in 47 multiple myeloma cell lines against the NCATS MIPE library collection: Delta47_JCRB cell viability assay (AID 1918925; further: nearly all actives have a fitted effect of over 45% in size; further: potency means the concentration at half of the fitted maximal effect). An outline of the steps:
(§2)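 Steps: seed 500 cells per well; pin-transfer MIPE 4.0 library; incubate 48 h at 37C, 5% CO2, humidified; add CellTiter-Glo, 5 min room temperature; read luminescence.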

Assay [9] can be described thus: Quantitative High-Throughput drug screen in 47 multiple myeloma cell lines against the NCATS MIPE library collection: EJM_DSMZ cell viability assay (AID 1918926; further: nearly all actives have a fitted effect of over 30% in size; further: potency means the concentration at half of the fitted maximal effect). An outline of the steps: as §2
Assay [10] can be described thus: Quantitative High-Throughput drug screen in 47 multiple myeloma cell lines against the NCATS MIPE library collection: AMO1_DSMZ cell viability assay (AID 1918927; further: nearly all actives have a fitted effect of over 30% in size; further: potency means the concentration at half of the fitted maximal effect). An outline of the steps:
as §2

The nature of assay [11]: Quantitative High-Throughput drug screen in 47 multiple myeloma cell lines against the NCATS MIPE library collection: ARP1_JJKsccF8 cell viability assay (AID 1918928; further: nearly all actives have a fitted effect of over 40% in size; further: potency means the concentration at half of the fitted maximal effect). An outline of the steps: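 CellTiter-Glo luminescence after 48 h exposure gives viability, scaled between DMSO-only (100%) and media-only (0%) controls. Library compounds are pinned onto 500 myeloma cells per well, incubated at 37C with 5% CO2.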

A short description of assay [12]: Quantitative High-Throughput drug screen in 47 multiple myeloma cell lines against the NCATS MIPE library collection: ARD_JJKsccE7 cell viability assay (AID 1918929; further: potency means the concentration at half of the fitted maximal effect). A digest of the protocol:
as §2

A short description of assay [13]: Quantitative High-Throughput drug screen in 47 multiple myeloma cell lines against the NCATS MIPE library collection: Karpas620_DSMZ cell viability assay (AID 1918959). Further: nearly all actives have a fitted effect of over 30% in size. Further: potency means the concentration at half of the fitted maximal effect. A digest of the protocol:
as §1

Assay [14] in a line: NCATS anti-infectives library activity on the primary C. elegans qHTS viability assay (AID 1745855; calls by dose curve; further: potency means the concentration at half of the fitted maximal effect). A digest of the protocol:
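GFP read-out by 488 nm laser cytometry at day 0, 3 and 7, gated on object perimeter, area and peak intensity, scored viability of PE254-GFP-FLuc worms exposed to compound in S medium with bacterial capsules at 21 °C.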

A short description of assay [15]: NCATS anti-infectives library activity on HEK293 viability as a counter-qHTS vs the C. elegans viability qHTS (AID 1745854). An outline of the steps:
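Cytotoxicity counter-screen to a worm viability qHTS: CellTiter-Glo luminescence read 10 min after reagent addition. Compounds (final up to 41.7 uM, a 1:5 dilution series) incubated 24 hr at 37C with 1,500 HEK293 cells per well; digitonin control.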

A number with no mark means an inactive call. Records with an inconclusive call do not appear. Active and inactive are the calls of the source. Unless noted, the call rests on the fitted dose curve; in most records, active means well fitted curve in the direction sought with a large enough effect; inconclusive means small, poorly fitted or top-dose-only effect, or another doubt; inactive means no such curve, though single readings can be large; an effect the other way counts as inactive or inconclusive.

Sequence of Phospholipid hydroperoxide glutathione peroxidase GPX4 (Homo sapiens) (P36969 whole entry, looked up): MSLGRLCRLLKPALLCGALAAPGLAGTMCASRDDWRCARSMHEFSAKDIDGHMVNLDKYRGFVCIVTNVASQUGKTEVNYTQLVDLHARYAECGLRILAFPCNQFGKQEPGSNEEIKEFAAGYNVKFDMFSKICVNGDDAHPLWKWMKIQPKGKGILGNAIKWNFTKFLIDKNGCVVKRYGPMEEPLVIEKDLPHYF
Sequence of Glutathione peroxidase 1 (Homo sapiens) (P07203 whole entry, looked up): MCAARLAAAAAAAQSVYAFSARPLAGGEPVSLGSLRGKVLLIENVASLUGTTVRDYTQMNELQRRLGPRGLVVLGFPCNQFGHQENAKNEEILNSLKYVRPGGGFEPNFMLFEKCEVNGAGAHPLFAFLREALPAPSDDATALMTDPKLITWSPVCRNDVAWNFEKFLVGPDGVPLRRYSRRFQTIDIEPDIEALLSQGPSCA

`CC(C)CC(=O)Nc1n[nH]c2c1CN(C(=O)C1CCN(C)CC1)C2(C)C`: the Potency entry in assay [1], in assay [2], in assay [3], in assay [4], in assay [5] and in assay [6] was “inactive” each time. Besides, the Potency in [7] was 1.66 µM (active); in assay [8], 0.166 µM (active); in assay [9], 1.66 µM (active); in assay [10] it was 1.66 µM (active); in assay [11], 1.05 µM (active); in [12] it was 1.32 µM (active). Moreover, the Potency in [13] is 2.64 µM (active).
Turning to `CC(C)C[C@H](NC(=O)CNC(=O)c1cc(Cl)ccc1Cl)B(O)O`, the Potency in assay [14] is 1.29 µM (active); in assay [7], 0.0833 µM (active); in [8], 0.0469 µM (active); in assay [9], 0.148 µM (active); in assay [10], 0.0469 µM (active); in assay [11], 0.059 µM (active). The Potency was 0.0743 µM (active) in [12] and 0.118 µM (active) in [13]. Besides, the Potency entry in assay [1] and in assay [2] was “inactive” each time.
`COc1cc2nccc(Oc3ccc(NC(=O)C4(C(=O)Nc5ccc(F)cc5)CC4)cc3)c2cc1OC`: the Potency entry in [1], in assay [2], in [3], in [4], in [5] and in assay [6] was “inactive” throughout. For the same molecule, the Potency in assay [7] was 26.4 µM (active); in [8] it was 18.7 µM (active); in assay [9], 2.96 µM (active); in [10] it was 1.87 µM (active); in assay [11] it was 16.6 µM (active); in assay [12], 2.96 µM (active). Besides, in assay [13], the Potency was 5.26 µM (active).
As to `Cc1cn2c(-c3cn[nH]c3)cnc2c(Nc2ccc(C(=O)N3CCNCC3)cc2F)n1`, the Potency entry in assay [1], in assay [2], in [3], in assay [4], in assay [5] and in [6] was “inactive” each time. For the same molecule, the Potency entry in assay [10] is “inactive”. Besides, the Potency is 16.6 µM (active) in assay [7]; 7.43 µM (active) in assay [8]; 18.7 µM (active) in assay [9]; 23.5 µM (active) in assay [11]; 5.9 µM (active) in assay [12].
Take `CC(C)c1cc(C(=O)N2Cc3ccc(CN4CCN(C)CC4)cc3C2)c(O)cc1O`: the Potency entry in assay [1], in assay [2], in assay [3], in assay [4], in assay [5] and in [6] was “inactive” throughout. The Potency was 0.296 µM (active) in [7]; 0.296 µM (active) in assay [8]; 1.48 µM (active) in assay [9]; 0.132 µM (active) in assay [10]; 0.209 µM (active) in [11]; 0.0935 µM (active) in assay [12]. Also, in assay [13], the Potency is 0.166 µM (active).
Turning to `Nc1ccn([C@@H]2CS[C@H](CO)O2)c(=O)n1`, the Potency result in assay [15], in assay [1], in assay [2], in assay [7], in [9] and in assay [10] was “inactive” throughout. Moreover, the Potency result in assay [11], in assay [12] and in assay [13] was “inactive” throughout. In addition, the Potency in assay [8] is 42.9 µM (active).
Turning to `NC(=O)c1c(OCc2c(F)cc(Br)cc2F)nsc1NC(=O)NCCCCN1CCCC1`, the Potency result in assay [1], in [2], in assay [3], in assay [4], in [5] and in [6] was “inactive” throughout. Moreover, the Potency result in [12] and in [13] was “inactive” each time. The Potency was 7.43 µM (active) in [8] and 20.9 µM (active) in assay [9].
For the molecule `C=CC(=O)Nc1cccc(Oc2nc(Nc3ccc(N4CCN(C)CC4)cc3OC)ncc2Cl)c1`, the Potency result in [1], in assay [2], in assay [3], in assay [5] and in assay [6] was “inactive” throughout. The Potency in assay [4] is 2.67 µM (active); in [8], 0.0296 µM (active).
Regarding `C[C@]1(CO)CN(c2cc(C(=O)Nc3ccc4c(c3)-c3c(c(C(N)=O)nn3-c3ccc(F)cc3)CC4)c(Cl)cn2)C[C@@]1(C)CO`, the Potency entry in assay [1], in assay [2], in assay [3], in assay [4], in assay [5] and in assay [6] was “inactive” each time. In addition, the values for the Potency in assay [8] and in [13] were 9.35 µM (active) and 1.66 µM (active), respectively.
As for `Cn1cc(-c2ccncc2)c(-c2ccc(OCc3ccc4ccccc4n3)cc2)n1`, the Potency result in assay [1], in assay [2], in assay [3], in assay [4] and in assay [5] was “inactive” throughout. In addition, the Potency in [8] is 2.64 µM (active); in [9], 14.8 µM (active); in [10], 3.32 µM (active); in assay [11], 4.69 µM (active); in assay [12], 6.62 µM (active).
Consider `Cc1cc(Nc2ncnc3ccc(-c4ccc(CNCCS(C)(=O)=O)o4)cc23)ccc1Oc1ccn2ncnc2c1`, for which the Potency entry in [1], in [2], in [3], in assay [4] and in [6] was “inactive” throughout. Besides, the Potency was 18.7 µM (active) in assay [7]; 1.66 µM (active) in assay [8]; 20.9 µM (active) in assay [9]; 0.935 µM (active) in assay [10]; 11.8 µM (active) in assay [11]; 2.35 µM (active) in assay [12].
Take `O=C(Nc1nc2cccc(-c3ccc(CN4CCS(=O)(=O)CC4)cc3)n2n1)C1CC1`: the Potency result in [1], in [2], in [3], in [4], in assay [5] and in assay [6] was “inactive” each time. Further, the Potency was 9.35 µM (active) in assay [7], 18.7 µM (active) in [9], 5.9 µM (active) in assay [10] and 20.9 µM (active) in assay [11].
On to `CC(C)(O)CCc1ccc(OCc2cc(-c3cccc(OC(F)F)c3)c3ncccc3c2)cc1`, for which the Potency entry in [1], in [2], in assay [4], in assay [5], in assay [6] and in assay [7] was “inactive” in each case. Besides, the Potency result in assay [9], in assay [10], in assay [12] and in assay [13] was “inactive” in each case. Besides, the Potency in assay [3] is 13.5 µM (active).
`COc1cccc(-c2ccc(NC(=O)C3=C(C(=O)O)CCC3)c(F)c2)c1`: the Potency result in assay [1], in assay [2], in assay [4], in assay [6], in assay [8] and in assay [9] was “inactive” each time. Further, the Potency entry in assay [13] is “inactive”. The Potency was 5.36 µM (active) in [3], 12 µM (active) in assay [5], 6.62 µM (active) in assay [10] and 16.6 µM (active) in assay [11].
As for `CNC(=O)c1c(F)cccc1Nc1nc(Nc2cc3c(cc2OC)CCN3C(=O)CN(C)C)nc2[nH]ccc12`, the Potency entry in assay [1], in assay [2], in [3] and in assay [5] was “inactive” each time. The Potency was 1.06 µM (active) in assay [4]; 10.5 µM (active) in assay [7]; 0.0526 µM (active) in [8]; 0.209 µM (active) in assay [9]; 5.26 µM (active) in assay [11].
Consider `CNC(=O)c1cc(Oc2ccc(NC(=O)Nc3cc(C(C)(C)C)nn3-c3ccc4ncccc4c3)c(F)c2)ccn1`, for which the Potency entry in assay [1], in assay [2], in assay [3], in assay [4] and in assay [5] was “inactive” throughout. Also, the Potency in [7] is 4.69 µM (active); in [8] it was 5.9 µM (active); in assay [9], 6.62 µM (active); in assay [10], 7.43 µM (active); in assay [11], 8.33 µM (active); in assay [12] it was 9.35 µM (active). Also, the Potency in assay [13] is 23.5 µM (active).
